Source: PubChem BioAssay (EPA / NIEHS)
Records with an inconclusive call do not appear. The source holds several records for some structures; these can differ, active in one and inactive in another. Active and inactive are the calls of the source. The calls were made as follows, unless noted: active = hit-call score of the fitted dose curve at least 0.9, where 1 is the maximum; inactive = score below 0.9.

Key:
[1] = TOX21_p53_BLA_p2_viability: Viability Assessment in the Tox21 HCT-116 p53 Agonism Beta-lactamase Assay, Phase 2 (AID 2283591; active = hit-call score of the fitted dose curve at least 0.9, where 1 is the maximum;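 also: compound exposure lasted 16 h at 37 °C; actives lower the ATP signal meaning cytotoxicity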)
Summary of the method: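 Cytotoxicity readout: CellTiter-Glo ATP luminescence, 30 min at room temperature, after the beta-lactamase read. Cells were HCT116 exposed 16 h at 37C to compounds pin-transferred at 217-fold dilution from DMSO stocks.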

[2] = biological target: Cellular tumor antigen p53 (Homo sapiens) (UniProt P04637); test: TOX21_p53_BLA_p2_ratio: Tox21 HCT-116 p53 Agonism Beta-lactamase Assay, Ratio, Phase 2 (AID 2283592; active = hit-call score of the fitted dose curve at least 0.9, where 1 is the maximum)
Summary of the method: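 Read-out is the blue/green (460/530 nm, 405 nm excitation) ratio after 2 h CCF4-AM loading, fitted as gain versus DMSO. Compounds, pinned at 217-fold dilution from DMSO stocks, stayed 16 h on HCT-116 beta-lactamase reporter cells seeded 5 h earlier.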

[3] = TOX21_p53_BLA_p3_viability: Viability Assessment in the Tox21 HCT-116 p53 Agonism Beta-lactamase Assay, Phase 3 (AID 2283593; active = hit-call score of the fitted dose curve at least 0.9, where 1 is the maximum;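 also: cells exposed to compound for 16 h before reading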)
Summary of the method: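 Cellular ATP was quantified by CellTiter-Glo luminescence, read after 30 min at room temperature. Beforehand, HCT116 cells (4000/well) received compound 5 h post-seeding, 217-fold diluted from DMSO, then incubated 16 h at 37C.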

[4] = biological target: Cellular tumor antigen p53 (Homo sapiens) (UniProt P04637); test: TOX21_p53_BLA_p3_ratio: Tox21 HCT-116 p53 Agonism Beta-lactamase Assay, Ratio, Phase 3 (AID 2283596; active = hit-call score of the fitted dose curve at least 0.9, where 1 is the maximum)
Summary of the method: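 Cells were seeded at 4000/well, rested 5 h at 37C, then dosed with DMSO compound solutions (217-fold dilution) for 16 h. CCF4-AM substrate was loaded for 2 h at room temperature, and the 460/530 nm emission ratio was fitted for gain of signal versus DMSO.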

[5] = TOX21_p53_BLA_p4_viability: Viability Assessment in the Tox21 HCT-116 p53 Agonism Beta-lactamase Assay, Phase 4 (AID 2283597; active = hit-call score of the fitted dose curve at least 0.9, where 1 is the maximum;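 also: hits lower the luminescence signal meaning cytotoxicity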)
Summary of the method: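 Cytotoxicity as reduced cellular ATP (CellTiter-Glo luminescence, 30 min room temperature), measured in the same wells following the CCF4 FRET p53 reading. Human HCT-116 cells received compounds in DMSO (217-fold dilution) for 16 h.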

[6] = TOX21_p53_BLA_p5_viability: Viability Assessment in the Tox21 HCT-116 p53 Agonism Beta-lactamase Assay, Phase 5 (AID 2283600; active = hit-call score of the fitted dose curve at least 0.9, where 1 is the maximum)
Summary of the method: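 Viability came from CellTiter-Glo ATP luminescence, read after 30 min at room temperature. Before this, HCT-116 p53-bla cells (4000/well) had 16 hours of compound exposure at 37C, with DMSO stocks diluted 217-fold on transfer.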

[7] = biological target: Cellular tumor antigen p53 (Homo sapiens) (UniProt P04637); test: TOX21_p53_BLA_p4_ratio: Tox21 HCT-116 p53 Agonism Beta-lactamase Assay, Ratio, Phase 4 (AID 2283601; active = hit-call score of the fitted dose curve at least 0.9, where 1 is the maximum)
Summary of the method: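 Signal is the blue/green (460nm/530nm) ratio of cleaved versus uncleaved CCF4-AM substrate, read after 2 h substrate loading. Cells were HCT116 carrying the p53-responsive beta-lactamase reporter, dosed 16 h at 37C, 5% CO2; CellTiter-Glo measured in parallel.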

[8] = CCTE_Shafer_MEA_dev_firing_rate_mean: CCTE's Neural Network Formation Assay for Mean Firing Rate, Shafer Lab (AID 2284031)
Summary of the method: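 Steps: seed rat cortical cells (1.5 x 10^5/well) with laminin on PEI-coated MEA; dose day 0; record DIV 5/7/9/12, full media and compound exchange after DIV 5 and 9 recordings; compute well-mean firing rate AUC.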

[9] = CCTE_Shafer_MEA_dev_per_burst_spike_percent: CCTE's Neural Network Formation Assay for Percent of Spikes in a Burst, Shafer Lab (AID 2284032)
Summary of the method: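 Value is trapezoidal AUC over recordings on days 5, 7, 9 and 12 of the well-mean fraction of spikes falling in single-electrode bursts; rat cortical cultures exposed continuously from plating, treatment renewed DIV 5 and 9, fitted downward against DMSO.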

[10] = CCTE_Shafer_MEA_dev_per_burst_interspike_interval: CCTE's Neural Network Formation Assay for Burst Interspike Interval, Shafer Lab (AID 2284044)
Summary of the method: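 Mean interspike interval within single-electrode bursts, averaged over bursting electrodes, from rat cortical cultures on MEA plates recorded on days 5, 7, 9 and 12. Continuous compound exposure from plating; trapezoidal AUC fitted downward relative to DMSO.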

[11] = CCTE_Shafer_MEA_dev_burst_duration_mean: CCTE's Neural Network Formation Assay for Mean Burst Duration, Shafer Lab (AID 2284045);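 as to AC50: curve fitted for loss meaning shorter burst duration than DMSO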
Summary of the method: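 Mean single-electrode burst duration (first to last spike), averaged over bursting electrodes per well, then integrated as area-under-curve across recordings at days 5, 7, 9 and 12. Rat cortical cultures on MEAs, compound present from plating, refreshed at feeds.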

[12] = CCTE_Shafer_MEA_dev_interburst_interval_mean: CCTE's Neural Network Formation Assay for Mean Interburst Interval, Shafer Lab (AID 2284046);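 also: well-mean interburst interval of bursting electrodes as AUC over four recording days; curve fitted for decrease in interburst interval relative to DMSO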
Summary of the method: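 Network formation assay in primary rat cortical cultures, exposed from DIV 0 to 12. Mean interburst interval per well, integrated as AUC over four recordings.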

[13] = CCTE_Shafer_MEA_dev_network_spike_number: CCTE's Neural Network Formation Assay for Number of Network Spikes, Shafer Lab (AID 2284048);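 also: synchronized bursts across electrodes counted on days 5 7 9 12 and integrated as AUC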
Summary of the method: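 Number of network spikes (coordinated firing across electrodes) recorded on days 5, 7, 9 and 12 and summarised as area under the curve. Rat cortical cultures on MEA, continuous compound exposure with full medium/treatment exchange at DIV 5 and 9.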

[14] = CCTE_Shafer_MEA_dev_network_spike_peak: CCTE's Neural Network Formation Assay for Mean Number of Electrodes in Network Spike, Shafer Lab (AID 2284049)
Summary of the method: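 Rat cortical primary culture, 1.5 x 10^5 cells/well, 48-well MEA (16 electrodes/well). Dosing day 0 through DIV 12, full media/compound exchange DIV 5, 9. AxIS adaptive spike detection; AUC over days 5/7/9/12; loss-of-signal vs DMSO.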

[15] = CCTE_Shafer_MEA_dev_spike_duration_mean: CCTE's Neural Network Formation Assay for Mean Spike Duration, Shafer Lab (AID 2284051);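 also: mean network spike duration pooled as area under curve over DIV 5 to 12 recordings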
Summary of the method: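 With DMSO as baseline, loss of mean network spike duration was scored from extracellular recordings of rat cortical neurons on MEA plates. Exposure spanned plating to DIV 12; the four recording days were collapsed into one AUC value.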

[16] = CCTE_Shafer_MEA_dev_network_spike_duration_std: CCTE's Neural Network Formation Assay for Standard Deviation of Network Spike Duration, Shafer Lab (AID 2284052);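 also: hits are decreases in network spike duration SD versus DMSO vehicle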
Summary of the method: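 Developing networks of rat cortical neurons were exposed over twelve days in vitro on 48-well MEA plates. Trapezoidal AUC of recordings (DIV 5–12) was analysed for signal loss relative to DMSO vehicle.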

[17] = CCTE_Shafer_MEA_dev_per_network_spike_spike_number_mean: CCTE's Neural Network Formation Assay for Mean Number of Spikes in a Network Spike, Shafer Lab (AID 2284053)
Summary of the method: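 First, rat cortical cells (1.5 x 10^5/well) were seeded onto MEA wells; second, dosing began at plating and was refreshed on DIV 5 and 9; finally, network-spike spike counts across DIV 5–12 were summarized as AUC.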

[18] = CCTE_Shafer_MEA_dev_per_network_spike_spike_percent: CCTE's Neural Network Formation Assay for Percent of Spikes in a Network Spike, Shafer Lab (AID 2284054)
Summary of the method: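 Metric: fraction of spikes falling in a 0.05 s window at network-spike peaks. Recordings were made on days 5, 7, 9 and 12 and collapsed by trapezoidal AUC. Cultures were rat cortical neurons on MEA plates, dosed continuously from plating, re-dosed at media changes.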

[19] = CCTE_Shafer_MEA_dev_LDH: CCTE's Lactate Dehydrogenase Assay for Cytotoxicity in the Neural Network Formation Assay, Shafer Lab (AID 2284068; active = hit-call score of the fitted dose curve at least 0.9, where 1 is the maximum;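 also: exposure for twelve days from plating with re-dosing on DIV 5 and 9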)
Summary of the method: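 Developing rat cortical networks on MEA plates are exposed to compound for 12 days from plating. LDH activity is measured spectrophotometrically, with DMSO as baseline.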

[20] = CCTE_Shafer_MEA_dev_AB: CCTE's Alamar Blue Assay for Cytotoxicity in the Neural Network Formation Assay, Shafer Lab (AID 2284083; active = hit-call score of the fitted dose curve at least 0.9, where 1 is the maximum;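 also: resazurin reduction fluorescence as viability of cultured neurons; twelve days of exposure from plating with re-dosing on DIV 5 and 9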)
Summary of the method: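 Cytotoxicity companion to the developmental MEA: primary rat cortical neurons, 12-day exposure starting day 0, compound refreshed DIV 5 and 9; resazurin fluorescence, fitted against DMSO vehicle.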

[21] = CCTE_Shafer_MEA_dev_mutual_information_norm: CCTE's Neural Network Formation Assay for Mutual Information Normalization, Shafer Lab (AID 2284091)
Summary of the method: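 Shared information across electrodes, tracked on days 5, 7, 9 and 12 of network development and collapsed as trapezoidal area under the curve. Rat cortical cultures were treated continuously from plating, with treatment renewed at feeds on DIV 5 and 9; DMSO baseline, negative-direction fit.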

[22] = CCTE_Shafer_MEA_dev_correlation_coefficient_mean: CCTE's Neural Network Formation Assay for Mean Correlation Coefficient, Shafer Lab (AID 2284093)
Summary of the method: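 Extracellular firing from rat cortical networks on 48-well MEAs, DMSO-referenced, negative fitting direction. Compound present from plating to DIV12; mean pairwise correlation per well integrated over DIV5–12 recordings by trapezoidal AUC.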

[23] = IUF_NPC1b_proliferation_BrdU_72hr: Leibniz Research Institute for Environmental Medicine (IUF) 72-hour Neural Progenitor Cell Bromodeoxyuridine (BrdU) Proliferation Assay (NPC1b) (AID 2284207)
Summary of the method: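 Human fetal cortex-derived (GW 16-19) neural progenitor spheres, 0.25-0.35 mm, one per well in EGF/FGF proliferation medium, exposed to compound for 72 h at 37C, pH 7.2-7.6. BrdU incorporation over the final 16 h read by luminescence ELISA, relative to DMSO.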

[24] = IUF_NPC1a_proliferation_area_72hr: Leibniz Research Institute for Environmental Medicine (IUF) 72-hour Neural Progenitor Cell Proliferation Area Assay (NPC1a) (AID 2284208)
Summary of the method: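 Proliferation read as increase in sphere area by phase-contrast imaging over 72 h continuous compound exposure (no renewal) of hNPC spheres grown with EGF/FGF at 37C, 5% CO2. Growth-factor withdrawal served as positive control; DMSO as baseline.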

[25] = IUF_NPC1_viability_72hr: Viability Assessment at 72 hours in the Leibniz Research Institute for Environmental Medicine (IUF) Neural Progenitor Cell Proliferation Assay (NPC1) (AID 2284209)
Summary of the method: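 Spheres of primary human neural progenitors were plated singly in proliferation medium and treated for 72 h. Mitochondrial reduction of resazurin was then measured by fluorescence and analysed against DMSO controls.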

Chain of Cellular tumor antigen p53 (Homo sapiens) (P04637 whole entry, looked up): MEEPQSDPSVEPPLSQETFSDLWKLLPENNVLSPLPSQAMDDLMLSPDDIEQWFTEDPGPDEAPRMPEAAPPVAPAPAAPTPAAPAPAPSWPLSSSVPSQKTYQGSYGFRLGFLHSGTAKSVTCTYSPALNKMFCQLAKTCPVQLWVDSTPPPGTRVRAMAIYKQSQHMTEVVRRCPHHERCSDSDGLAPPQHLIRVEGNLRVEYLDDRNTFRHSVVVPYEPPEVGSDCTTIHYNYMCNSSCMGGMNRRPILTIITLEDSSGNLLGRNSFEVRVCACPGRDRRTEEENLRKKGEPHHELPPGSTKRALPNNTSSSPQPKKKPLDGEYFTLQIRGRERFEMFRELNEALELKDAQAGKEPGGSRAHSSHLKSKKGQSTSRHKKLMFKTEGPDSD

For C[C@H](CS)C(=O)N1CCC[C@H]1C(=O)O, the outcome [1] was “inactive”, the outcome [2] was “inactive” and the outcome [3] was “inactive”. The outcome [4] was “inactive”, the outcome [5] was “inactive” and the outcome [6] was “inactive”. For the same molecule, the outcome [7] was “inactive”, the outcome [8] was “inactive” and the outcome [9] was “inactive”. The outcome [10] was “inactive”, the AC50 [11] was 21.6 µM (active) and the outcome [11] was “inactive”. The outcome [12] was “inactive”, the outcome [13] was “inactive” and the outcome [14] was “inactive”. For the same molecule, the outcome [15] was “inactive”, the outcome [16] was “inactive” and the outcome [17] was “inactive”. For the same molecule, the outcome [18] was “inactive”, the outcome [19] was “inactive” and the outcome [20] was “inactive”. The outcome [21] was “inactive”, the outcome [22] was “inactive” and the outcome [23] was “inactive”. For the same molecule, the outcome [24] was “inactive” and the outcome [25] was “inactive”.
